Screening results: PubChem, National Center for Advancing Translational Sciences (NCATS)
KB-3-1 tox: qHTS assay for MDR1-selective chemotherapeutics: Primary screen using the parental adenocarcinoma cell KB-3-1. KB-3-1 viability, CellTiter-Glo ATP luminescence, 72 h. Potency, µM (series often up to 46.1 µM), most hits filed as cytotoxic. hit rate 1.4% among 400,000; also: % is scaled to controls: 0 for no effect and ±100 for the full control effect; nearly all actives have a fitted effect of over 60% in size
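Multi-concentration cytotoxicity screen in KB-3-1 cells grown in DMEM lacking phenol red with 10% FBS. After 72 h at 37 °C with compound, ATP-dependent luminescence was recorded.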
ELG1 repair inh: qHTS screen for small molecules that inhibit ELG1-dependent DNA repair in human embryonic kidney (HEK293T) cells expressing luciferase-tagged ELG1. Potency, µM (highest dose often 46.1 µM), for the others: at the top dose activity change, negative = inhibition, usual class: inhibitors. HEK293T ELG1-luciferase reporter, luminescence, 16 h; DNA damage induced by 5-fluorouridine. AID 504467, 2011. hit rate 2.3% among 330,000; also: % is scaled to controls: 0 for no effect and ±100 for the full control effect; nearly all actives have a fitted effect of over 55% in size
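Overnight (16 hr) co-exposure of 2,000 cells/well to 5-fluorouridine and compound at 37 °C preceded detection. Luciferase was quantified via ONE-Glo luminescence; loss of signal denotes inhibition.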
MCF10A rereplic: A quantitative high throughput screen for small molecules that induce DNA re-replication in MCF 10a normal breast cells; MCF 10A DNA re-replication, Hoechst nuclear intensity, 48 h; Potency, µM (titrated, usually from 46.1 µM), for the others: at the top dose activity, positive = re-replication, most hits filed as activators; hit rate 2.9% among 350,000; AID 624296, 2012; also: % of control where 0% means no effect; nearly all actives have a fitted effect of over 50% in size
KB-V1 MDR tox: qHTS assay for MDR1-selective chemotherapeutics: Primary screen using the drug-selected MDR subline cells KB-V1; KB-V1 MDR cells viability, CellTiter-Glo, 72 h; Potency, µM (series often up to 46.1 µM), actives largely listed as cytotoxic; hit rate 3.4% among 400,000; AID 1347076, 2019; also: % is scaled to controls: 0 for no effect and ±100 for the full control effect; nearly all actives have a fitted effect of over 60% in size
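KB-V1 MDR subline cells in DMEM (phenol-red free, 10% FBS) exposed to compounds in qHTS concentration series for 72 h at 37 degrees C. Viability read by CellTiter-Glo luminescence; concentration-effect curves fitted after normalization and correction.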
SW480 rereplic: A quantitative high throughput screen for small molecules that induce DNA re-replication in SW480 colon adenocarcinoma cells | AID 624297, 2012 | hit rate 1.8% among 340,000 | SW480 DNA re-replication, Hoechst DNA content imaging, 48 h | Potency, µM (doses to about 46.1 µM), without a hit: top-dose re-replication activation, usual class: activators; also: % of control where 0% means no effect; nearly all actives have a fitted effect of over 55% in size
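Treated cells incubate 48 hr (37 C, 5% CO2), are stained 40 min with Hoechst, and nuclear fluorescence is enumerated; a rise in nuclei with high DNA signal marks re-replication.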
Active calls of the source: *; i = inactive; ? = inconclusive; nt = no result shown; ! = not active in a repeat; [ ] = remark or other dose. An excerpt weighted towards active compounds, which were near 8.2% of everything screened. Calls follow the shape of the dose curve; as a rule, active = well fitted curve in the direction sought with a large enough effect; inconclusive = small, poorly fitted or top-dose-only effect, or another doubt; inactive = no such curve, though single readings can be large; an effect the other way counts as inactive or inconclusive. Potency is read from the fitted curve at half-maximal effect.

SMILES	KB-3-1 tox	ELG1 repair inh	MCF10A rereplic	KB-V1 MDR tox	SW480 rereplic
O=C(NCc1cccnc1)/C(=C/c1ccc(-c2ccc(Cl)cc2)o1)S(=O)(=O)c1ccccc1	i	?	9.2µM*	?	9.2µM*
CCOc1ccc(NC(=O)CN2CCN(C3c4ccccc4-c4ccccc43)CC2)cc1	i	13µM*	?	18µM*	12%
COCCN1CCN(c2c(C)c(C)nc3cc(-c4cccc(OC)c4)nn23)CC1	i	nt	?	i	?
CCn1c(SCc2nc(-c3ccc(OC)c(OC)c3)no2)nnc1-c1cccs1	i	?	16%	9.2µM*	0%
Cc1ccccc1CSCC(=O)c1c(N)n(CC(C)C)c(=O)n(C)c1=O	?	?	15%	18µM*	-7%
Cc1ccc(SCc2cc(=O)[nH]c(Nc3nc(C)c4ccccc4n3)n2)cc1	i	-6%	8%	9.2µM*	-5%
O=C(Nc1nnc([C@H]2C[C@H](O)[C@@H](CO)O2)s1)Nc1ccccc1F	i	nt	nt	i	nt
CN(C)CCNc1ncnc2c1sc1nc(N3CCOCC3)c3c(c12)CC(C)(C)SC3	?	0%	21µM*	?	?
CC1(C(=O)NS(=O)(=O)c2cccs2)CCN1C(=O)C1(c2ccccc2)CCCC1 (stereo not drawn)	i	nt	nt	i	nt
CCOC(=O)c1c(C)oc2c1c(C=NCC1CCCO1)c(O)c1ccccc12 (stereo not drawn)	?	-3%	?	?	-4%
Cc1ccccc1OCC(=O)N(Cc1nc(-c2ccccc2)no1)C(C)C	i	-13%	5%	i	-1%
CCC(NC(=O)Nc1nnc(C(F)(F)F)s1)(C(F)(F)F)C(F)(F)F	10µM*	23µM*	?	4.1µM*	?
COc1ccc(N/C(N)=N/c2nc(CSc3ccc(Cl)cc3)cc(=O)[nH]2)cc1	i	-5%	8%	i	-1%
Clc1ccc(CSc2nnc(-c3ccncc3)s2)cc1	i	?	-1%	i	-7%[9.22 µM]
CC(C)C[C@@H](NC(=O)[C@@H](Cc1ccccc1)NC(=O)c1cnccn1)B(O)O	nt	nt	57%	nt	0.0042µM*
COc1ccc(-c2nnn(CC#N)n2)cc1OC	i	11%	-3%	i	-8%
CCN(C(=O)C1CCCN1S(=O)(=O)c1ccc2c(c1)n(C)c(=O)c(=O)n2C)c1ccccc1 (stereo not drawn)	i	-2%	2%	i	-2%
CN(C1=C(N2CCCCC2)C(=O)c2ccccc2C1=O)c1ccccc1	i	-12%	?	i	12%
Cc1ccc(CNC(=O)C2CC(c3cc(C(F)(F)F)cc(C(F)(F)F)c3)=NO2)o1 (stereo not drawn)	i	1%	9.2µM*	i	?
CCOc1ccc(S(=O)(=O)NCc2ccccn2)cc1NC(=O)c1ccccc1F	?	-1%	?	?	0.82µM*
Cc1nc([N+](=O)[O-])c(Sc2nc3ccc([N+](=O)[O-])cc3[nH]2)n1Cc1ccccc1	i	-33%	18µM*	i	?
O=C(Nc1ncc2c(n1)-c1ccccc1OC2)c1cccc([N+](=O)[O-])c1	i	-19%	0%	i	-4%
COc1ccc(CCNC(=O)c2ccccc2)cc1	i	?	0%	i	-1%
Cc1cc(NC(=O)Cc2c(F)cccc2Cl)no1	i	4%	7.3µM*	i	?
Cc1ccc2nc3c(cc(C(=O)NCC4CCCO4)c(=N)n3CCCOC(C)C)c(=O)n2c1 (stereo not drawn)	i	0%	?	i	?
CC(C)NC(=O)C1(C)CCN1C(=O)C(c1ccccc1)c1ccccc1 (stereo not drawn)	i	nt	nt	i	nt
CCCCNc1c(-c2ccc(SC3CCCCC3)cc2)nc2cnccn12	i	?	?	37µM*!	?
COc1ccc(N2CCN(C(c3cccc(OC)c3OC)c3nnnn3C3CCCC3)CC2)cc1 (stereo not drawn)	i	0%	?	i	13µM*
O=C(N/N=C/c1ccc2c(c1)OCO2)c1ccc(NC(=O)c2ccccc2Cl)cc1	i	13µM*	?	i	-6%
